Drawing on PubChem BioAssay (NCATS), this text covers Potency and activity change, negative = cell killing for 22 compounds.

Where “and” joins values, the source holds several entries; their conditions need not be identical. Identical values can stand only once. Inconclusive results are not listed. Unmarked numbers belong to inactive results. Calls of active or inactive are those of the source. The call rests on the fitted dose curve; in most records, active means well fitted inhibition curve with a large enough effect; inconclusive means small, poorly fitted or top-dose-only effect; inactive means no such curve, though single readings can be large or run the other way.
On the % scale 0 is the no-effect control and ±100 the full control effect; potency means the concentration at half of the fitted maximal effect.

A short description of this test: Primary qHTS for inhibitors of nuclear receptor binding SET domain protein 2 (NSD2) in an RCH-ACV wild type WT cells (2C) (AID 1645877). Further: nearly all actives have a fitted effect of over 70% in size. The following applies: RCH-ACV (leukaemia line) NSD2 WT (2C) viability, CellTiter-Glo, 72 h; series mostly up to 44.9 µM. (qHTS replaces the single test concentration by a dilution series.)
`C=C1C(=O)OC2C(OC(=O)C=C(C)C)C(C)=C3C(=O)C=C(C)C3C(O)C12` (configuration not stated): the Potency was 3.19 µM (active).

On to `C/C(=C/CO)CCC1C(C)CCC2C(C)(C)CCCC12C` (configuration not stated), for which the Potency entry was “inactive”.

For `C=C(C(=O)O[C@H]1C/C(C)=C/CC/C(CO)=C/[C@H]2OC(=O)C(=C)[C@H]12)C(O)CO` (some centres not stated), the Potency is 2.84 µM (active). The same measure, in the same setting: as for `CN1CC[C@@H](c2c(O)cc(O)c3c(=O)cc(-c4ccc(C(F)(F)F)cc4Cl)oc23)[C@@H]1CO`, the figure is 16.6 µM (active); as for `C/C(=C\CCC(C)C1=CCC2(C)OC3=C(CC12)C(=O)C(O)CC3)CO` (configuration not stated), “inactive”. The same measure, in the same setting: as for `CN1CCN(C2CCN(C(=O)Nc3cc(Oc4ccc(NC(=O)C5(C(=O)Nc6ccc(F)cc6)CC5)c(F)c4)ccn3)CC2)CC1`, the figure is 7.28 µM (active) and 10.5 µM (active); as for `COc1cc([C@H]2O[C@H](c3cc(OC)c4c(c3)OCO4)[C@H](C)[C@H]2C)cc(OC)c1OC`, 3.55 µM (active).

In the case of `Cc1cc(C(=O)Nc2cc(Oc3ccc4nc(NC(=O)C5CC5)cn4n3)ccc2C)n(C)n1`, the Potency is 9.34 µM (active). Take `COc1cccc(NCCC2(c3ccccc3)CC(C)(C)OC(C)(C)C2)c1`: the Potency result is “inactive”. The same measure, in the same setting: as for `C=CC(C)(O)CC/C=C(\C)C(=O)OC1C(O)C(CO)OC(OC(=O)C23CCC(C)(C)CC2C2=CCC4C5(C)CCC(OC6OC(COC7OCC(OC(C)=O)C(O)C7OC7OC(COC(C)=O)C(O)C(O)C7OC(C)=O)C(O)C(O)C6OC6OCC(O)C(O)C6O)C(C)(C)C5CCC4(C)C2(C)C(O)C3O)C1OC1OCC(OC2OCC(O)C(OC3OCC(O)C(O)C3O)C2O)C(O)C1O` (configuration not stated), the figure is 1.25 µM (active); as for `COc1ccc(-c2ccccc2)cc1NS(=O)(=O)c1cc(Cl)cc(Cl)c1O`, “inactive”.

`CC(C)NC(=O)N1CC[C@H](N=C2Nc3cc(F)ccc3N(CC(F)F)c3ccc(Cl)cc32)C1`: the activity change, negative = cell killing was 1.84% [at 9.23 µM]. `CO[C@@H]1CC(OC2CCC3(C)C(CCC45CCC(C6=CC(=O)OC6)C(C)(CCC43)C5=O)C2)O[C@H](C)[C@@H]1O[C@@H]1O[C@H](CO[C@@H]2O[C@H](CO)[C@@H](O)[C@H](O)[C@H]2O)[C@@H](O)[C@H](O)[C@H]1O` (some centres not stated): the Potency is 3.46 µM (active). As for `C=C1CC[C@@H](O)[C@]2(C)C[C@H]3OC(=O)C(=C)[C@H]3CC12` (some centres not stated), the Potency was 12.9 µM (active).

Turning to `COc1ccc(C2=NC(c3ccc(Cl)cc3)C(c3ccc(Cl)cc3)N2C(=O)N2CCNC(=O)C2)c(OC(C)C)c1` (configuration not stated), the Potency is 2.58 µM (active).

Regarding `COc1ccc(CCc2nc3c(C)c(-c4c(C)noc4C)c(C)cc3n2CCN2CCOCC2)cc1`, the Potency was 18.3 µM (active).

Regarding `Cc1ccc(-c2ncccn2)c(C(=O)N2C[C@H](COc3ccc(F)cn3)CC[C@H]2C)c1`, the Potency result is “inactive”. Still for that read-out and setting: as for `Nc1nc(Nc2ccc3c(c2)CCC(N2CCCC2)CC3)nn1-c1cc2c(nn1)-c1ccccc1CCC2` (configuration not stated), the figure is 1.45 µM (active); as for `O=C(NCCCNC(=O)c1ccc[nH]c1=O)c1cc(-c2ccccc2)on1`, 9.34 µM (active). Turning to `CCC[C@H](N[C@H]1CCc2cc(F)cc(F)c2C1)C(=O)Nc1cn(C(C)(C)CNCC(C)(C)C)cn1`, the Potency is 13.2 µM (active). Consider `C=C1C(=O)OC2/C=C(\C)CC3C=C(CC/C=C(\C)CCC12)C(=O)O3` (configuration not stated), for which the Potency was 4.5 µM (active).

For the compound `C=C1C(=O)O[C@H]2C3=C(C)CCC[C@]3(C)C(=O)C[C@@H]12`, the Potency is 1.29 µM (active).
